# According to PubChem BioAssay:
# The source made the active and inactive calls.
# What was measured:
# [1] = E. coli DRC41 culture turbidity changes, primary screen, E. coli filamentation inducer project, strain DRC41, OD650, 48 h (AID 1152);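 also: E. coli MC1000 strain DRC41 lacking acrAB efflux pump and sulA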; details: E. coli DRC41 (acrAB sulA), higher = more signal, called active from +8 up or from −8 down
# [2] = small-molecule binders of probe aLefty1, primary screen, biochemical, small-molecule microarray, 635/667 nm fluorescence (AID 1153); details: higher = more signal;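 also: score merges spot fluorescence with signal-to-noise ratio from the scanned slide images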
# [3] = PSAC antagonists in infected red cells, primary screen, cell-based, P. falciparum Indochina, OD700, 1 h (AID 1154); details: P. falciparum Indochina infected RBC osmotic lysis, higher = more signal, called active from +8 up or from −8 down
# [4] = PSAC antagonists in infected red cells, primary screen, cell-based, P. falciparum Indochina, OD700, 2 h (AID 1155);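 also: lysis reports solute entry through the parasite surface anion channel PSAC; channel blockers reduce lysis of infected cells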; details: P. falciparum Indochina infected erythrocytes, osmotic lysis OD700; higher = more signal, called active from +8 up or from −8 down
# [5] = osmotic lysis modulators in infected erythrocytes, primary screen, PSAC antagonist project, cell-based, P. falciparum Indochina, OD700, 3 h (AID 1156); details: higher = more signal, called active from +8 up or from −8 down
# [6] = PSAC antagonists in infected red cells, primary screen, cell-based, P. falciparum Indochina, OD700, 18 h (AID 1157); details: P. falciparum Indochina infected erythrocytes, osmotic lysis OD700, 18 h; higher = more signal, called active from +8 up or from −8 down
# [7] = modulators of S6 phosphorylation in cells, primary screen, cell-based, A549, cytoblot, luminescence, serum-stimulated (AID 1158); details: A549 phospho-S6 cytoblot, 5 h, higher = more signal;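 also: serum-stimulated A549 lung adenocarcinoma cells; signal is phosphorylated S6 detected by cytoblot immunostaining with HRP secondary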
# [8] = target: NADPH oxidase 2 (Homo sapiens) (UniProt P04839); test: NOX2-dependent H2O2 signal modulators, primary screen, NOX inhibitor project, cell-based, HEK293-NOX2, PMA-stimulated, Amplex Red fluorescence (AID 1159); details: 45 min, higher = more signal, called active from +8 up or from −8 down; also: test concentration not given here
# [9] = target: NADPH oxidase 4 (Homo sapiens) (UniProt Q9NPH5); test: NOX4-dependent H2O2 signal modulators, primary screen, NOX inhibitor project, cell-based, HEK293-NOX4, tetracycline-induced, Amplex Red fluorescence (AID 1160); details: 45 min, higher = more signal, called active from +8 up or from −8 down
# [10] = target: NADPH oxidase 5 (Homo sapiens) (UniProt Q96PH1); test: NOX5-dependent H2O2 signal modulators, primary screen, NOX inhibitor project, cell-based, HEK293-NOX5, Amplex Red fluorescence (AID 1161); details: HEK293-NOX5, ionomycin, 45 min, higher = more signal
# [11] = A549 cell viability effects, profiling panel, calcein-AM fluorescence, 48 h, basal (AID 1162); details: higher = more signal; also: test concentration not given here
# [12] = adipocyte viability effects, profiling panel, cell-based, 3T3-L1 adipocytes, calcein-AM fluorescence, 48 h, basal (AID 1163); details: 3T3-L1 adipocytes viability, higher = more signal; also: test concentration not given here
# [13] = HepG2 cell viability effects, profiling panel, calcein-AM fluorescence, 48 h, basal (AID 1164); details: higher = more signal; also: test concentration not given here
# [14] = MM1S cell viability effects, profiling panel, calcein-AM fluorescence, 48 h, basal (AID 1165); details: higher = more signal;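 also: viability of MM1S multiple myeloma cells under basal unstimulated conditions; test concentration not given here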
# [15] = basal RPMI8226 viability, no added stimulus, profiling panel, cell-based, calcein-AM fluorescence, 48 h, PK04 Diversity Set (AID 1166); details: RPMI8226 myeloma viability, higher = more signal;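 also: cells grown under basal conditions without added stimulus; test concentration not given here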
# [16] = basal HepG2 mitochondrial membrane potential changes, profiling panel, cell-based, JC-1 fluorescence, 24 h, 100 nL compound (AID 1167); details: higher = more signal; also: test concentration not given here
# [17] = basal 3T3-L1 adipocyte mitochondrial potential changes, profiling panel, cell-based, JC-1 fluorescence, 3T3-L1 adipocytes, 24 h, 100 nL compound (AID 1168); details: JC-1 mitochondrial fluorescence, higher = more signal, called active from +8 up or from −8 down; also: test concentration not given here
# [18] = basal RPMI8226 mitochondrial membrane potential changes, profiling panel, cell-based, JC-1 fluorescence, 24 h, 100 nL compound (AID 1169); details: RPMI8226 myeloma, JC-1 mitochondrial potential fluorescence, higher = more signal; also: test concentration not given here
# [19] = basal MM1S mitochondrial membrane potential changes, profiling panel, cell-based, JC-1 fluorescence, 24 h, 100 nL compound (AID 1170); details: higher = more signal; also: test concentration not given here
# [20] = A549 lung cancer cell viability effects, profiling panel, resazurin fluorescence, 24 h, PK04 Diversity Set (AID 1171); details: higher = more signal, called active from +8 up or from −8 down; also: test concentration not given here
# Chain of NADPH oxidase 2 (Homo sapiens) (P04839 whole entry, looked up): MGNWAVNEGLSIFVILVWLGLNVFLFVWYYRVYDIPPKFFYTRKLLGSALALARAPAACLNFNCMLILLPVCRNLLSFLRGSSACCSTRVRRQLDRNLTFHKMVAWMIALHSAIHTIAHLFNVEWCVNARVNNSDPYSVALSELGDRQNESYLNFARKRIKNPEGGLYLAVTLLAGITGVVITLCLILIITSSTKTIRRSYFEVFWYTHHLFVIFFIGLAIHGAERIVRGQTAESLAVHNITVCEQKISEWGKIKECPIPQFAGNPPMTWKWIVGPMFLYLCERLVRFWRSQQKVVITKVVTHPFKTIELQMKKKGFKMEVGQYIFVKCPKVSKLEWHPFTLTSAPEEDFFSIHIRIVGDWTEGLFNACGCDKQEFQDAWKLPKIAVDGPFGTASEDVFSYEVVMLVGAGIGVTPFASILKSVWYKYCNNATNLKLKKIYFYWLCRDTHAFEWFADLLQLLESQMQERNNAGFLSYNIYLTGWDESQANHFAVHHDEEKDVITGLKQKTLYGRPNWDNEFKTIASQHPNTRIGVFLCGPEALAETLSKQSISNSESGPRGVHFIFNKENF
# Chain of NADPH oxidase 5 (Homo sapiens) (Q96PH1 whole entry, looked up): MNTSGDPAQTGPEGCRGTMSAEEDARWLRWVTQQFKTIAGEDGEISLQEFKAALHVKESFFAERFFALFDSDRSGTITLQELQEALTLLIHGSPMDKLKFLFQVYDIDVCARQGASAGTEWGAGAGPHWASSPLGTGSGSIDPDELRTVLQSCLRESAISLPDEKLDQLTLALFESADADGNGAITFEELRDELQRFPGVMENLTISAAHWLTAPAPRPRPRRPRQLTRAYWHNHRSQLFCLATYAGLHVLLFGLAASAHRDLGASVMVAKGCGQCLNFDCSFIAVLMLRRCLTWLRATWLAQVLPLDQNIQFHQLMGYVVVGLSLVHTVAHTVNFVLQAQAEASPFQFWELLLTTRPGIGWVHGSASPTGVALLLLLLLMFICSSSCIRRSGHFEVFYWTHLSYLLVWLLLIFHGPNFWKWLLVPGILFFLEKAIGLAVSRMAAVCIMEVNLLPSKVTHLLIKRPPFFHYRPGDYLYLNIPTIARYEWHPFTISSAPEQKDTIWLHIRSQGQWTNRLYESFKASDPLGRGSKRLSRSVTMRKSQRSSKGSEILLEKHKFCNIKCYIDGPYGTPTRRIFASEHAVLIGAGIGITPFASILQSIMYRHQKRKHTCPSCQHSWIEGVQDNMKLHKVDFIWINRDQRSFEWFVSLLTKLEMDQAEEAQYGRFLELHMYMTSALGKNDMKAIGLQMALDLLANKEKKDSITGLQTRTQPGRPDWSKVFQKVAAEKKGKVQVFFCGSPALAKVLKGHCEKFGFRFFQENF
# Chain of NADPH oxidase 4 (Homo sapiens) (Q9NPH5 whole entry, looked up): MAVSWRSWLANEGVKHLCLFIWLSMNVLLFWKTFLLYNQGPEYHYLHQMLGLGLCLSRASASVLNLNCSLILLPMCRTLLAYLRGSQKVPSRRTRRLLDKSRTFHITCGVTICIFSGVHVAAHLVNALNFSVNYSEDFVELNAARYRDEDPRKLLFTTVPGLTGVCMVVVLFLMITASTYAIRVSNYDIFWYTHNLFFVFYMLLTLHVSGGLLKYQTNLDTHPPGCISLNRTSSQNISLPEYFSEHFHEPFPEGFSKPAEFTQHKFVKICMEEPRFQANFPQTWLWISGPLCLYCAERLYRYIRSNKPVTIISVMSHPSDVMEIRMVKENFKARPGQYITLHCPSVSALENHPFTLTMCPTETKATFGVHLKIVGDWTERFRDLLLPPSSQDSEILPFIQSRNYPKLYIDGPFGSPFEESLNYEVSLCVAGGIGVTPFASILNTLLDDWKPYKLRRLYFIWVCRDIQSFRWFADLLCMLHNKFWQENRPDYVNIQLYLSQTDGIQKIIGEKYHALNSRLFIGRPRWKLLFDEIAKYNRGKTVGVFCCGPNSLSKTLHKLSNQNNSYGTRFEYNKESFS
SMILES,z-score [1],composite z-score [2],z-score [3],z-score [4],z-score [5],z-score [6],z-score [7],z-score [8],z-score [9],z-score [10],z-score [11],z-score [12],z-score [13],z-score [14],z-score [15],z-score [16],z-score [17],z-score [18],z-score [19],z-score [20]
C=CCNC(=O)[C@@H]1[C@H]2C(=O)O[C@H](c3ccccc3)[C@H](c3ccccc3)N2[C@H](c2ccc(OCCO)cc2)[C@@]12C(=O)Nc1ccc(C#CCC(C(=O)OC)C(=O)OC)cc12,1.13 (inactive),0.0973,5.24 (inactive),1.59 (inactive),1.28 (inactive),0.653 (inactive),-0.186,2.32 (inactive),0.186 (inactive),0.236,-0.305,1.09,0.22,-3.45,-4.16,0.644,1.39 (inactive),-0.907,-1.63,1.39 (inactive)
COC(=O)[C@@]1(Cc2ccc(OC)cc2)[C@H]2c3cc(C(=O)N(C)C)n(C)c3C[C@H]2CN1C(=O)c1ccccc1,-2.89 (inactive),1.56,1.98 (inactive),0.451 (inactive),1.07 (inactive),1.16 (inactive),0.775,1.12 (inactive),1.77 (inactive),2.16,-1.37,0.288,-1.7,-2.27,-2.47,2.66,-0.536 (inactive),-0.701,-1.17,-0.482 (inactive)
CN1C(=O)C2C=CC(C(O)C#Cc3ccccc3)N(N3CCCCC3)C2C1=O (stereo not given),-0.381 (inactive),0.807,1.24 (inactive),1.09 (inactive),0.83 (inactive),1.17 (inactive),-0.726,-0.23 (inactive),0.191 (inactive),-0.26,-0.388,-0.382,-0.149,0.241,0.609,-0.242,0.567 (inactive),0.382,-0.547,-0.913 (inactive)
O=C1N[C@@H](Cc2ccccc2)C(=O)N2[C@@H]1C[C@@H](C(=O)O)[C@H]2c1cccc(OCCO)c1,0.931 (inactive),0.0903,6.39 (inactive),1.12 (inactive),-2.03 (inactive),0.375 (inactive),1.17,-2.21 (inactive),-2.89 (inactive),-0.102,0.432,-0.732,-0.0202,-2.61,0.358,1.3,-1.49 (inactive),0.448,-1.19,2.99 (inactive)
COCCCNC(=O)[C@]1(CCC(=O)OC(C)(C)C)N=C(c2ccc(OCCCO)cc2)O[C@@H]1c1ccccc1CN=[N+]=[N-],-0.458 (inactive),1.06,26.3 (active),7.34 (inactive),0.785 (inactive),1.13 (inactive),-0.0406,-0.974 (inactive),0.289 (inactive),-0.307,-0.651,-0.579,-0.421,-0.658,0.338,-0.255,-0.2 (inactive),-0.315,-0.272,0.743 (inactive)
N#Cc1ccc(NN2C(C(O)C(c3ccccc3)c3ccccc3)C=CC3C(=O)N(c4ccccc4)C(=O)C32)cc1 (stereo not given),-0.0948 (inactive),0.651,5.66 (inactive),0.96 (inactive),0.891 (inactive),1.24 (inactive),0.151,-1.99 (inactive),-2.82 (inactive),-2.49,0.825,-1.53,0.361,0.0017,0.103,0.913,-0.435 (inactive),-0.812,-0.379,-0.386 (inactive)
Cc1ccc(S[C@]2(C(=O)NCCCN(C)C)CC(=O)N(Cc3ccccc3C(F)(F)F)[C@@H]2c2ccc(CO)cc2)cc1,0.674 (inactive),0.337,0.926 (inactive),0.479 (inactive),0.298 (inactive),-0.0133 (inactive),0.104,-6.22 (inactive),0.165 (inactive),0.526,0.397,-0.22,0.41,0.306,0.595,1.47,0.0218 (inactive),0.139,0.427,-0.515 (inactive)
COc1cc(COC(C)=O)ccc1OC(C)=O,3.19 (inactive),0.383,-1.49 (inactive),-0.983 (inactive),-1.76 (inactive),-2.3 (inactive),1.29,-4.55 (inactive),-0.433 (inactive),-0.154,1.97,0.223,1.5,-0.0098,-1.49,-0.367,0.374 (inactive),-0.219,0.528,0.339 (inactive)
CCC(CC)C(O)C1C=CC2C(=O)NC(=O)C2N1Nc1ccccn1 (stereo not given),-0.613 (inactive),0.158,0.146 (inactive),0.519 (inactive),-0.02 (inactive),0.973 (inactive),-0.534,-1.58 (inactive),-2.05 (inactive),-1.52,-0.651,-0.883,0.0063,0.152,0.0749,-0.29,-0.414 (inactive),-0.07,-0.138,-0.801 (inactive)
